According to paper PMC5540273 (PLoS ONE, 2017):

Assays:
CDC2L1 = system: T1, CDC2L1
T1 construct: gene CDK11B
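Note: kd values determined as follow-up on hits from a single-replicate KINOMEscan panel screen.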

O=C1NC(=O)C(c2ccc(Cl)cc2)=C1Nc1ccc(O)cc1 [SB-340867]
Kd (CAMK1D): > 10 µM | Kd (CAMK1): > 10 µM

COc1cccc(CNC(=O)NC2CCN(c3ccnc(Nc4ccc(F)cc4)n3)C2)c1 (stereo not shown) [GSK1379723]
Kd (CAMK2G): > 10 µM

CN1c2ccc(-c3ccc(C(N)=O)cc3)cc2-c2[nH]ncc2S1(=O)=O
Kd (CAMKK1): > 10 µM

Cc1c(Cn2c3ccccc3n3c(=O)cc(N4CCOCC4)nc23)cccc1C(F)(F)F [GSK2306394]
Kd (CDC2L1): > 10 µM

Cc1nccc(-c2c(-c3ccc(F)cc3)ncn2CCCN2CCOCC2)n1.Cl [SB-282975]
Kd (CDC2L1): > 10 µM

CC(=O)c1c(C)c2cnc(Nc3ccn(C)n3)nc2n(C2CCCC2)c1=O
Kd (CDC2L2): > 10 µM
